# High-throughput results (PubChem BioAssay)
# hERG WT inh: inhibitors of human wildtype KCNH2 potassium channel; U2OS, BacMam KCNH2, thallium flux FluxOr; active compounds read low; actives 0.37% (n = 340,000); activity change, % at 1.84 µM; AID 720551;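 active = maximum activity change below -70%; inconclusive = maximum activity change between -70% and -50%; inactive = maximum activity change above -50%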
#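 U2OS cells transduced with wild-type KCNH2 virus are loaded with FluxOr dye for 45 min, and thallium flux is measured in kinetic reads before and after stimulation buffer. Rate constants are normalized to DMSO controls.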
# VDR inh: vitamin D3 receptor (human) inhibition. actives 0.93% (n = 400,000). P11473. VDR-SRC2-3 peptide fluorescence polarization, 2 h. Potency, µM, usual class: inhibitors
#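 FP read-out; VDR + SRC2-3 coactivator peptide; 23 nl compound by pintool; 2 h RT incubation; reagents held at 4 deg C, protected from light.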
# MBNL1 CUG block: MBNL1-poly(CUG) RNA binding inhibition. Q9NR56. TR-FRET MBNL1-His/biotin-(CUG)12 binding, 665/545 ratio. Potency, µM (top dose mostly 57.5 µM), hits mostly inhibitors. actives 0.036% (n = 280,000). AID 2675; active = well fitted inhibition curve with a large enough effect in the signal ratio, with a control signal flat, not every such curve was filed as active; inconclusive = small, poorly fitted or top-dose-only effect, or effect the other way, or a change in a side signal; inactive = no such curve, though single readings can be large or run the other way; the % refers to the signal ratio
# Target sequence (Q9NR56 whole entry, looked up): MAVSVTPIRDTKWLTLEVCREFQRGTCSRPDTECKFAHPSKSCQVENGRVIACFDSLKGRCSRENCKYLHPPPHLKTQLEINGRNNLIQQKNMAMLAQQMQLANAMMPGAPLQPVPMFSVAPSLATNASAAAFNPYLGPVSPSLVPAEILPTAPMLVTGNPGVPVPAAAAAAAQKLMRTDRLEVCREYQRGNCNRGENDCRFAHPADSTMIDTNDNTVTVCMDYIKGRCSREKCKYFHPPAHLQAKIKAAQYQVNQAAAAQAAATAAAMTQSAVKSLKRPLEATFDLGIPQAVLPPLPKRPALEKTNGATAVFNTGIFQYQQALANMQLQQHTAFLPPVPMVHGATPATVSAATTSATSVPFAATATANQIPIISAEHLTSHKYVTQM
#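 Compound titration spanned 92 nM–58 uM against the MBNL1-His/biotin-(CUG)12 complex. After 60 min at room temperature with 5 nM streptavidin-XL665 and 0.055 ng/ul terbium anti-His, ratiometric 665/545 nm emission (Ex 340 nm) normalized to controls.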
# PLK1 PBD inh: blocks phosphopeptide binding to human PLK1 polo-box domain; Potency, µM, most hits filed as inhibitors; AID 720504; Plk1 PBD binding of FITC phosphopeptide, fluorescence polarization; actives 2.8% (n = 360,000); also: series mostly up to about 57 µM; nearly all actives have a fitted effect of over 65% in size
# KCNH2 3.1 inh: KCNH2 3.1 (human) potassium channel inhibition; U2OS KCNH2 3.1, thallium flux FluxOr; active compounds read low; activity change, % (tested at about 1.8 µM); actives 0.95% (n = 340,000);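 active = maximum activity change below -70%; inconclusive = maximum activity change from -70% to -50%; inactive = maximum activity change above -50%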;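 also: thallium influx rate constant from kinetic fluorescence after stimulation buffer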
#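 Thallium flux via FluxOr fluorescence (Red40 quencher, 45 min loading) in U2OS cells virally expressing the KCNH2 3.1 isoform (1.77 x 10^8 /mL virus, overnight at 37 C). Rate constants from 2-min kinetic reads post-stimulation, normalised to positive and negative controls.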
# CBFb RUNX1 block: inhibitors of human CBF-beta and RUNX1 interaction; Q01196+Q13951; AID 1477; 230,000 tested, under 10 active; Potency, µM (series often up to 59.8 µM), actives largely listed as inhibitors; AlphaScreen CBFb-His/RUNX1-biotin binding, biochemical
#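 CBFb-His/RUNX1-biotin, 30 nM each, preincubated 20 min RT; compound 15 min RT; Ni + streptavidin beads 50 ng each, 90 min RT; AlphaScreen read.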
# Hits are given with their value; 0 = inactive; ? = inconclusive; - = no result shown; ! = not active in a repeat. A selection: hits, their analogues and other compounds. The true share with any hit is near 3.8%. Unless noted, calls follow the shape of the dose curve; as a rule, active = well fitted curve in the direction sought with a large enough effect; inconclusive = small, poorly fitted or top-dose-only effect, or another doubt; inactive = no such curve, though single readings can be large; an effect the other way counts as inactive or inconclusive.
SMILES,hERG WT inh,VDR inh,MBNL1 CUG block,PLK1 PBD inh,KCNH2 3.1 inh,CBFb RUNX1 block
COC(=O)C(N)Cc1ccc(O)cc1 (stereo unspecified),0,0,0,0,0,0
CCCCC(=O)NC(c1ccc(Cl)cc1Cl)c1ccc2cccnc2c1O (stereo unspecified),0,?,0,3.4µM,0,-
COc1cc(O)c(C(=O)/C=C/c2ccccc2)c(OC)c1,0,14.1µM,0,0,0,0
Cc1ccc(/C=N/NC(=O)c2nnn(-c3nonc3N)c2CSc2ccccc2)cc1,0,0,0,0,0,0
Cc1ccccc1NC(=O)CCN1CCN(C)CC1,0,0,0,0,0,-
O=C(Nc1ncc(Cc2ccccc2Cl)s1)c1ccc2c(c1)CC(c1ccccc1)OC2=O (stereo unspecified),-,0,-,-,-,-
Cc1c(NC(=O)c2nc3ccccc3nc2N2CCCCC2)cccc1[N+](=O)[O-],-,0,-,-,-,-
O=[N+]([O-])c1cccnc1Oc1ccccc1F,0,0,?,0,0,0
O=C(CN1C(=O)COc2ccc(S(=O)(=O)N3CCCC3)cc21)NC1CC1,-83.4,0,0,?,0,0
NNC(=O)c1nn(-c2ccc(Cl)cc2)cc1O,0,?,0,17µM,0,0
O=C(NCc1ccc2c(c1)OCO2)C1CCCN(S(=O)(=O)c2cccc3nonc23)C1 (stereo unspecified),0,0,0,26.7µM!,0,0
CCc1ccc(NC(=O)Cn2c(=O)n(CCCCC(=O)NCCc3ccc(Cl)cc3)c(=O)c3ccccc32)cc1,-,0,-,-,-,-
CCN(CC)S(=O)(=O)c1ccc(NCC2COc3ccccc3O2)c([N+](=O)[O-])c1 (stereo unspecified),0,0,?,0,0,0
COc1ccc(C(=O)Nc2nc3ccc4nc(C)sc4c3s2)cc1,0,0,0,0,-94,0
COc1cc(OC)c(OC)cc1CN1CCc2nc(N3CCN(c4ccccc4F)CC3)ncc2C1,-,0,-,-,-,-
Cc1cc2nc3c(nc2cc1C)C(O)=C3O,0,0,?,8.44µM,0,0
Cc1ccc(NC(=O)c2sc3nc(N4CCOCC4)c4c(c3c2N)CCCC4)cc1,0,-,-,?,0,-
CCOC(=O)COc1ccc(CC)cc1C(=O)c1ccn2nc(-c3ccc(Cl)cc3)cc2n1,-,0,-,-,-,-
c1csc(CNc2cc(-c3ccoc3)ncn2)c1,-,20µM,-,-,-,-
O=C1CCCC2=C1C(c1ccc(Cl)cc1)N=C(Nc1nc3ccccc3o1)N2 (stereo unspecified),-,0,-,-,-,-
C=CC(C1=CC(=O)C(OC)=CC1=O)c1ccc(OC)cc1 (stereo unspecified),-,11µM,-,-,-,-
Cc1noc(-c2ccccc2OCC(=O)Nc2cccc([N+](=O)[O-])c2)n1,-,0,-,-,-,-
CCCc1cc(C(=O)Nc2sc(C)c(C)c2C(=O)OCC)no1,0,?,0,21.2µM,0,0
COc1ccc(NC(=S)Nc2ccc(OC(F)F)cc2)cn1,0,0,0,0,0,0
O=C(Nc1nc(-c2cccc3ccccc23)cs1)c1ccc2c(c1)S(=O)(=O)c1ccccc1C2=O,0,0,0,0,-106.1,0
SMILES,hERG WT inh,VDR inh,MBNL1 CUG block,PLK1 PBD inh,KCNH2 3.1 inh,CBFb RUNX1 block
CCN(c1ccccc1)S(=O)(=O)c1csc(C(N)=O)c1,0,0,0,27µM,0,-
CSc1ccc(/C=N/Nc2cccc(C(=O)O)c2)cc1,0,0,0,12µM,0,?
O=c1[nH]c(-[n+]2ccccc2)c(/C=N/NC([S-])=Nc2ccccc2)s1,0,0,?,0,0,0
O=C(O)Cc1sc(Nc2ccccc2)nc1-c1ccc(Cl)cc1,0,0,0,21µM,0,0
CCOC(=O)Cc1cc(-c2ccccc2)nc2ccc3ccccc3c12,0,0,0,0,0,0
Clc1ccccc1Nc1nc(NCc2ccccc2)nc2ccsc12,-,-,-,0,-,-
O=C1C2C(c3ccccc3)CC=CC2C(c2ccc3ccccc3c2)N1Cc1ccccc1 (stereo unspecified),-,0,-,-,-,0
Cc1cccc(CCNC(=O)c2ccc3c(c2)nc2n3CCCCC2)c1,-,0,-,-,-,-
